Screening data: PubChem, National Center for Advancing Translational Sciences (NCATS)
An excerpt weighted towards active compounds, which were near 10% of everything screened.
Lamin A splicing: LMNA splicing modulation; HeLa LMNA splicing GFP/RFP minigene ratio, 48 h; Potency, µM (highest dose often 46.1 µM), for the others: at the top dose ratio change, negative = inhibition, most hits filed as inhibitors; 0.01% of 200,000 active; active = well fitted inhibition curve with a large enough effect in the signal ratio, with a control signal flat, not every such curve was filed as active; inconclusive = small, poorly fitted or top-dose-only effect, or effect the other way, or a change in a side signal; the % refers to the signal ratio; note: potency is the fitted concentration of half-maximal effect
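S3 HeLa stable clones carrying a lamin A-EGFP splicing minigene plus DsRed2 were seeded at 600 cells/well in Opti-MEM with 2% FBS, pin-dosed and incubated 48 h at 37°C. Acumen cytometry (488 nm) gave the GFP/RFP total-intensity ratio.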
ALOX12 inhib: blocks human 12-lipoxygenase activity; P18054; purified 12-hLO, xylenol orange hydroperoxide absorbance; Potency, µM (series often up to 57.1 µM), for the others: at the top dose activity change, negative = inhibition, actives largely listed as inhibitors; 0.12% of 150,000 active; active = well fitted inhibition curve with a large enough effect; inconclusive = small, poorly fitted or top-dose-only effect; note: potency is the fitted concentration of half-maximal effect; nearly all actives have a fitted effect of over 55% in size
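Hydroperoxide formation by human 12-lipoxygenase from 40 uM arachidonic acid was followed colorimetrically via ferric-xylenol orange complex, using the 573/405 nm absorbance ratio. Enzyme concentration was 150 nM, with 30 min reaction at room temperature.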
PNC assembly inh: blocks assembly of the perinucleolar compartment; PC3M PTB-GFP, PNC prevalence imaging, 16 h; stronger effect = lower value; activity change (PNC), negative = inhibition, % at 10 µM; 3.1% of 140,000 active; AID 2417;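 active = readout at or below -70, meaning at least 70% loss of cells showing the perinucleolar compartment, a nuclear body marking cancer cells; inconclusive = readout between -30 and a set limit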;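 note: plate controls were DMSO wells for no effect and camptothecin positive control wells for full effect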
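Compounds are pinned in duplicate onto adhered PC3M cells stably expressing GFP-tagged PTB and incubated 16 h at 37 C. Cells are then fixed, nuclei stained with Hoechst, and PNC-positive cells counted.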
ALDH1A1 block: blocks purified human ALDH1A1 activity. P00352. Purified ALDH1A1, NADH fluorescence, propionaldehyde substrate. Potency, µM (highest dose often 75.3 µM), inactives show at the top dose activity, negative = inhibition, actives largely listed as inhibitors. 7.3% of 220,000 active;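 note: potency is the fitted concentration of half-maximal effect; plate controls were no enzyme wells and a reference inhibitor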
Target sequence (P00352 whole entry, looked up): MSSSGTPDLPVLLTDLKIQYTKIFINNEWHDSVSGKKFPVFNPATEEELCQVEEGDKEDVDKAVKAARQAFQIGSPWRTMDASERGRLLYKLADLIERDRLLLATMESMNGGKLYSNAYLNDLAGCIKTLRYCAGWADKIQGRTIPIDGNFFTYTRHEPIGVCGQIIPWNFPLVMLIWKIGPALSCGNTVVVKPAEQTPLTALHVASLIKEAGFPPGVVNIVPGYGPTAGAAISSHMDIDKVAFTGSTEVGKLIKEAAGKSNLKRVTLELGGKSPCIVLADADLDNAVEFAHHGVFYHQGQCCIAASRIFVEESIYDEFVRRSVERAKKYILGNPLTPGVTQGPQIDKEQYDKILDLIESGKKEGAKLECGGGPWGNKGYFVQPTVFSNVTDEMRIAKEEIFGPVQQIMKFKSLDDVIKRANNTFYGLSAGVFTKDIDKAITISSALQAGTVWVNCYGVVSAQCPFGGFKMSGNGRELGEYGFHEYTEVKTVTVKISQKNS
HPGD block: blocks human HPGD enzyme activity; P15428; purified HPGD, NADH fluorescence kinetic, PGE2 substrate; Potency, µM, for the others: at the highest dose activity change, negative = inhibition, most hits filed as inhibitors; 4.3% of 150,000 active; note: potency is the fitted concentration of half-maximal effect
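20 nM HPGD preincubated 15 min at room temperature with compound in 50 mM Tris-HCl pH 8, 0.01% Tween 20. Started with 1 mM NAD+ and 30 uM prostaglandin E2; NADH fluorescence (360/450 nm) read 5 times over 30-s intervals, last minus first.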
Starred values were filed as active, the others as inactive; ? = inconclusive; nt = not tested or not shown; [ ] = dose if it differs, or a comment. Unless noted, calls come from the whole dose curve; as a rule, active = well fitted inhibition curve with a large enough effect (not every such curve was filed as active); inconclusive = small, poorly fitted or top-dose-only effect, or another doubt; inactive = no such curve, though single readings can be large or run the other way. Unless noted, % is set by controls: 0 for no effect and ±100 for the full control effect.

SMILES	Lamin A splicing	ALOX12 inhib	PNC assembly inh	ALDH1A1 block	HPGD block
O=C(/C=C/Nc1ccc(F)cc1Br)c1ccccc1	10%	0%	?	2%	-8%
O=C(NNc1cc(Br)c(O)c(Br)c1)c1ccccc1	4%[46 µM]	nt	nt	18µM*	nt
CS(=O)(=O)N1CCN(c2ccccc2NC(=O)c2ccc(Br)o2)CC1	-5%	-3%	-25	3.2µM*	-7%
O=C(NC(=S)Nc1ccc(N2CCOCC2)cc1)c1ccco1	-4%	-1%	-3	?	22µM*
O=C(CSc1ccc2nnc(-c3ccc(Cl)cc3)n2n1)N1CCc2ccccc21	-10%	-6%	?	?	14µM*
CCc1ccc(C(C(=O)NCc2ccc(OC)cc2)N(CCOC)C(=O)Cc2cccs2)cc1 (configuration not stated)	5%	0%	6	1.3µM*	-7%
CCCC(=O)O[C@]1(C(=O)CO)CCC2[C@@H]3CCC4=CC(=O)CC[C@]4(C)C3C(O)C[C@]21C (some centres not stated)	?	3%	nt	5%	3%
S=c1[nH]nc(-c2ccc(Cl)cc2)n1-c1ccc2c(c1)OCCO2	?	-3%	-15	?	14µM*
Cc1cc(N2CCN(C)CC2)nc2ccc(NC(=S)N3CCN(c4ccccn4)CC3)cc12	nt	nt	nt	13µM*	nt
CSc1nc(N)nc(SCC(=O)Nc2ccc(Cl)cc2)c1C#N	-16%	-7%	?	?	?
COc1cccc(/C=C2\C(=O)C(=O)c3ccccc32)c1	7%	-6%	?	?	3.5µM*
COc1ccc(NC(=S)NCCCCCC(=O)C[N+](=O)[O-])cc1	15%[46 µM]	nt	nt	2.5µM*	nt
O=C(c1ccc(Cl)cc1)c1ccc(OCC(=O)N2CCOCC2)cc1	?	-10%	35	?	28µM*
Cc1cc2oc(=O)cc(-c3ccccc3)c2c(C)c1-c1sccc1C=O	nt	-4%[0.00818 µM]	nt	?	40µM*
CCOc1cc2[nH]c(=S)n(CC3CCCO3)c(=O)c2cc1OCC (configuration not stated)	-15%	-2%	-1	2.5µM*	-10%
CCOc1cc2[nH]c(=O)n(CCCC(=O)N3CCN(c4ccc(OC)cc4)CC3)c(=O)c2cc1OCC	21%[46 µM]	nt	nt	nt	nt
O=C(C/C(=N/O)c1ccccc1O)C(F)F	-1%	-9%	7	7%	16µM*
CCOc1cc(C(=S)N2CCOCC2)ccc1OS(=O)(=O)c1ccc(NC(C)=O)cc1	10%	-2%	27	6%	-20%
Cc1nc(N2CCCCC2)c2sc(=S)n(C)c2n1	-16%	-5%	-27	1%	-4%
COc1cc(NC(=O)c2ccc3c(SCC(=O)O)c4c(nc3c2)CCCC4)cc(OC)c1OC	?	nt	nt	10µM*	nt
COc1cc(/C=C/C(=O)c2ccc(C)c([N+](=O)[O-])c2)cc(OC)c1O	?	-10%	-27	4%	-8%
Cc1ccc(S(=O)(=O)N(CC(=O)N2CCN(c3ccc(F)cc3)CC2)C2CCCCC2)cc1	5%	-1%	43	?	-9%
CC(Cn1nnc2ccccc21)C(=O)O (configuration not stated)	-10%[46 µM]	nt	nt	6%	nt
Fc1cccc(C[n+]2csc3ccccc32)c1	?	-21%	32	0.35µM*	4µM*
CC1CCN(C(=O)c2cc3ccccc3c(=O)o2)CC1	1%	-3%	-8	1%	25µM*
SMILES	Lamin A splicing	ALOX12 inhib	PNC assembly inh	ALDH1A1 block	HPGD block
CC(=O)O[C@@H]1C(=O)[C@@]2(C)[C@H](O)C[C@H]3OC[C@]3(OC(C)=O)[C@@H]2[C@H](OC(=O)c2ccccc2)[C@@]2(O)C[C@H](OC(=O)[C@@H](O)[C@@H](NC(=O)c3ccccc3)c3ccccc3)C(C)=C1C2(C)C (stereo in doubt)	?	-2%[25.6 µM]	nt	2%[20.9 µM]	-3%
O=C(CN1CCN(Cc2ccccc2)CC1)c1ccc(Br)cc1	18%	-5%	24	2.5µM*	-12%
Cc1ccc(NC(=O)C(Cc2ccccc2)N2Cc3ccccc3C2=O)cc1Cl (configuration not stated)	4%[46 µM]	nt	nt	nt	nt
CCCn1c(C)nc2c(NCCCN3CCCCC3C)nc(C)nc21 (configuration not stated)	nt	2%	nt	5%	-6%
Cc1cccc(OCCCn2c(=O)oc3ccc(C)cc32)c1	23%[46 µM]	nt	nt	-5%	nt
COc1ccc(CCNC(=O)NC2CCCCC2)cc1OC	5%	1%	-81*	1%	-10%
O=C(CSc1ncn[nH]1)c1ccco1	5%	-5%	-7	?	25µM*
Cc1ccc(-c2nc3sc(CCNS(=O)(=O)c4cc(F)ccc4F)c(C)n3n2)cc1	-2%[46 µM]	nt	nt	nt	nt
COc1ccc(/C=N/n2cc(-c3ccccc3)nc2N)cc1	-10%	0%	?	?	-29%
CCCCN(C)S(=O)(=O)c1c(C)[nH]c(=O)[nH]c1=O	-5%	5%	-23	8%	-3%
CCN(CC)C(=O)c1sc2[nH]c(=S)n(-c3ccccc3)c(=O)c2c1C	-1%[0.0737 µM]	0%	88	?	28µM*
COc1ccc(CNc2ccnc(-c3ccccc3CN(C)C)n2)c(OC)c1	?	nt	nt	0%	nt
CC(C)S	nt	2%	nt	3%	-3%
COc1ccc(OC)c(C(C)NC(=O)Nc2cccc(C(C)=O)c2)c1 (configuration not stated)	?	nt	nt	11µM*	nt
Cc1cnc(C(=O)Nc2cccc(-c3nnc4n3CCCCC4)c2)cn1	0%	0%	31	-1%	13µM*
COC/C=C/C1=CC2=CC(=O)C(C)(OC(=O)c3cnc4ccccc4n3)C(=O)C2=CN1Cc1ccc2c(c1)OCO2 (configuration not stated)	?	-6%[11.4 µM]	nt	?	-3%
CCc1ccc(CNC(=O)CCn2c(=O)c3cccn3c3ccc(F)cc32)cc1	11%[46 µM]	nt	nt	nt	nt
Cn1cc(Br)c(C(=O)NC(=S)N2CCN(c3ccccn3)CC2)n1	0%	-4%	-86*	-3%	-11%
COc1ccc(S(=O)(=O)N(CCCN2CCOCC2)Cc2cccc3ccccc23)cc1	21%	3%	?	6.3µM*	-22%
COc1ccc(-c2cc(C(=O)N/N=C/c3ccc(OC)c(OC)c3)[nH]n2)cc1	nt	-4%	nt	?	?
O=C(CCl)N=c1sccn1Cc1ccc(Cl)cc1Cl	?	nt	nt	28µM*	nt
COc1ccc(OC)c(N(CC(=O)Nc2cccnc2)S(C)(=O)=O)c1	13%	0%	18	5%	-2%
O=C(CCCn1c(=O)[nH]c2cc(Cl)ccc2c1=O)NCC1CCCO1 (configuration not stated)	-2%	2%	-119*	-7%	-15%
CC(=O)Nc1ccc(NC(=O)COc2c(C)cc(Br)cc2C)cc1	nt	nt	nt	-5%	nt
CCOCC(=O)Nc1nc2ccc(OC)cc2s1	13%	-2%	-15	18µM*	-12%
O=[N+]([O-])c1cccc(-c2ccc(C(=S)N3CCOCC3)o2)c1	nt	nt	nt	3%	nt
